The text below walks through data of PubChem BioAssay (EPA / NIEHS).

Records with an inconclusive call do not appear. Some compounds were tested as several samples or in several runs, with calls that do not always agree. The source made the active and inactive calls. How the source made its calls, unless noted: active means hit-call score of the fitted dose curve at least 0.9, where 1 is the maximum; inconclusive means response in the unintended direction; inactive means score below 0.9.

A short description of test [1]: CEETOX_H295R_ANDR: CeeTox H295R High-throughput Steroidogenesis Assay for Androstenedione (ANDR) (AID 2283436; active means hit-call score of the fitted dose curve at least 0.9, where 1 is the maximum; inactive means score below 0.9). The settings on record: actives raise or lower the signal. Put shortly:
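H295R human adrenal cells (passages ≤10) were exposed to test chemicals for 48 h; androstenedione in medium was MTBE-extracted and quantified by HPLC-MS/MS against a 7-point standard curve. Bidirectional fitting used DMSO as baseline.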

The target of test [2] is Retinoic acid receptor RXR-alpha (Homo sapiens) (UniProt P19793). The test is described as follows: OT_NURR1_NURR1RXRa_1440: Odyssey Thera (OT) 24-hour HEK293T Protein Complementation Assay for Nurr1/retinoid X receptor (RXR) (AID 2283386). Put shortly: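 Interaction of Nurr1 with RXRα brings fused reporter fragments together in human HEK293T cells, restoring a functional reporter. Fluorescence intensity is measured 24 h after chemical treatment, and values are analysed in the positive direction against DMSO.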
Sequence of Retinoic acid receptor RXR-alpha (Homo sapiens) (P19793 whole entry, looked up, the tested form may be a part): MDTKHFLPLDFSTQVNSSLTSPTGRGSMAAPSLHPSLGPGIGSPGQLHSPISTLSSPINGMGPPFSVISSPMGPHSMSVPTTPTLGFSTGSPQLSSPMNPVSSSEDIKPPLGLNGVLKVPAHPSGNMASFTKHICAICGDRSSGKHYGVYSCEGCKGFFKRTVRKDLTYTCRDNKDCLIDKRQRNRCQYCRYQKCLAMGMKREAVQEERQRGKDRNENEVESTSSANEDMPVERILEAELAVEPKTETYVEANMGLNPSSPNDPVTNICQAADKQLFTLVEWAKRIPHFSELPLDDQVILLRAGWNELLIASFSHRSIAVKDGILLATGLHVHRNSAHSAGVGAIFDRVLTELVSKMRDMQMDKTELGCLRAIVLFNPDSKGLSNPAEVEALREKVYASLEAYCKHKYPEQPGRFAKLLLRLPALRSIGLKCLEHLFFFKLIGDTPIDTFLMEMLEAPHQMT

Test [3] deals with Peroxisome proliferator-activated receptor gamma (Homo sapiens) (UniProt P37231). The test can be described thus: OT_PPARg_PPARgSRC1_0480: Odyssey Thera (OT) 8-hour Protein-Complementation Assay for Peroxisome Proliferator-activated Receptor Gamma / SRC-1 Co-activator (AID 2283387).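 Further: nuclear to cytoplasmic split Venus YFP fluorescence ratio reporting PPARg SRC-1 interaction.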 Put shortly:
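HEK293T transiently transfected with PPARg and SRC-1 fused to Venus YFP fragments, compounds 8 h at 37C. Fixed, Draq5-stained cells imaged; nuclear/cytoplasmic 488 nm fluorescence ratio over at least 350 cells per image; gain fitted versus DMSO.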

For test [4] the target is unchanged. The test can be described thus: OT_PPARg_PPARgSRC1_1440: Odyssey Thera (OT) 24-hour Protein-Complementation Assay for Peroxisome Proliferator-activated Receptor Gamma/ SRC-1 Co-activator (AID 2283388). Put shortly:
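Transient HEK293T, YFP fragments 1-158/159-239 (mutant IFP1/IFP2) fused to PPARg/SRC-1; 24 h dosing; fix 4% formaldehyde, Draq5; Opera imaging 488/635 nm; N/C ratio, gain vs DMSO.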

Test [5] is described as follows: CEETOX_H295R_OHPREG: CeeTox H295R High-throughput Steroidogenesis Assay for OH-Pregnenolone (OHPREG) (AID 2283434; active means hit-call score of the fitted dose curve at least 0.9, where 1 is the maximum; inactive means score below 0.9). The conditions noted are these: actives raise or lower the signal. Put shortly:
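Human adrenal H295R cells were prestimulated 48 h with 10 uM forskolin, then exposed 48 h to chemical in 0.1% DMSO. Medium 17alpha-hydroxypregnenolone was quantified by HPLC-MS/MS after MTBE extraction; bidirectional fitting versus DMSO baseline.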

The nature of test [6]: CEETOX_H295R_OHPROG: CeeTox H295R High-throughput Steroidogenesis Assay for OH-Progesterone (OHPROG) (AID 2283435; active means hit-call score of the fitted dose curve at least 0.9, where 1 is the maximum; inactive means score below 0.9;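 on AC50: 17alpha-hydroxyprogesterone secreted into medium measured by HPLC-MS/MS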). The settings on record: actives raise or lower the signal. Put shortly: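 H295R, 10 uM forskolin prestim 48 h; cmpd in 0.1% DMSO 48 h; medium MTBE-extracted, HPLC-MS/MS for OH-progesterone; 7-pt std curve; bidirectional fit vs DMSO; MTT viability, chemicals diluted until viability >/=70%.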

Test [7] is described as follows: CEETOX_H295R_CORTISOL: CeeTox H295R High-throughput Steroidogenesis Assay for Cortisol (AID 2283438; active means hit-call score of the fitted dose curve at least 0.9, where 1 is the maximum; inactive means score below 0.9;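 further: cortisol secreted into medium quantified by LC-MS/MS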). The settings on record: actives raise or lower the signal. Put shortly: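 Forskolin 10 uM 48 h prestim → test cmpd in DMSO (0.1% final) 48 h → medium MTBE-extracted → LC-MS/MS cortisol vs 7-pt std curve. Gain/loss of signal fitted vs DMSO. MTT viability in same wells.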

Sequence of Peroxisome proliferator-activated receptor gamma (Homo sapiens) (P37231 whole entry, looked up, the tested form may be a part): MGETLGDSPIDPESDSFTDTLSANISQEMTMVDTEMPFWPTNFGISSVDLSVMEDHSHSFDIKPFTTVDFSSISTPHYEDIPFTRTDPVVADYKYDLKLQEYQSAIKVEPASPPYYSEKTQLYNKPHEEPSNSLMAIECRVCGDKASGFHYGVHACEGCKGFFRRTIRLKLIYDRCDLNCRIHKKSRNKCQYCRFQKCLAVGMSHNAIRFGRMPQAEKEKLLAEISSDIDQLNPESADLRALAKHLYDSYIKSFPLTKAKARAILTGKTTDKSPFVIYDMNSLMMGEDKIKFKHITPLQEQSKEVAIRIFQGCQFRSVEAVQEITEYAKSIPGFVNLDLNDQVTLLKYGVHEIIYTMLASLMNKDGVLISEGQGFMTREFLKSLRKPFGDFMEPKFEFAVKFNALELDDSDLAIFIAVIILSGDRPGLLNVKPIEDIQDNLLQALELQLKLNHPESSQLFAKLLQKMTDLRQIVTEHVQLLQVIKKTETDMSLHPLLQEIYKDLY

On to `CCNc1nc(Cl)nc(NC(C)(C)C)n1`, for which the call in test [1] was inactive.

As a reminder, the AC50 is the midpoint of the concentration-response curve, whichever way the signal moves. With `CO/N=C(/C(=O)OC)c1ccccc1COc1ccccc1C`, in test [1], the AC50 is 21.2 µM (active).

As to `COC(N)=O`, the outcome in test [2], in test [3] and in test [4] was inactive.

With `Nc1ccc(Cl)cc1`, the AC50 in test [2] is 2.33 µM (active); in test [6], 25.5 µM (active). The result in test [2], in test [3], in test [4], in test [5] and in test [7] was inactive.

In the case of `CC(Cl)(Cl)C(=O)O`, the outcome in test [2], in test [3] and in test [4] was inactive.

Take `COP(N)(=S)OC`: the result in test [5], in test [6], in test [1] and in test [7] was inactive.

Consider `CC(=O)c1ccc(-c2ccccc2)cc1`, for which the call in test [5] and in test [7] was inactive. The AC50 in test [6] is 25.8 µM (active); in test [1], 50 µM (active).

Take `CC(Cc1ccc(OCC(=O)O)cc1)NCC(O)c1csc(C(F)(F)F)n1` (stereo unspecified): the molecule was classed as inactive in test [2], in test [3] and in test [4].

As for `COCCOCCO`, the outcome in test [2], in test [3] and in test [4] was inactive.

With `Nc1cc2c3c(c1)C(c1ccccc1)=N[C@@H](NC(=O)c1cccnc1)C(=O)N3CC2`, the outcome in test [2], in test [3] and in test [4] was inactive. In addition, the values for the AC50 in test [5], in test [6] and in test [7] were 27.6 µM (active), 4.41 µM (active) and 76.8 µM (active), respectively.

As for `CCOP(=S)(Oc1ccc([N+](=O)[O-])cc1)c1ccccc1` (stereo unspecified), the outcome in test [2], in test [3], in test [4] and in test [5] was inactive. The AC50 in test [6] is 0.404 µM (active).

For `c1ccc2c(c1)sc1ccccc12`, the outcome in test [3] and in test [4] was inactive.

`CCCCN(CCCC)SN(C)C(=O)Oc1cccc2c1OC(C)(C)C2`: the AC50 in test [2] is 84.7 µM (active). The molecule was classed as inactive in test [2], in test [3] and in test [4].

With `Oc1ccc(I)cc1`, the molecule was called inactive in test [5] and in test [7]. The AC50 in test [6] was 18.6 µM (active).

`Cc1ccc(O)cc1C`: the result in test [2], in test [5] and in test [6] was inactive.

Take `Nc1ccc([N+](=O)[O-])cc1Cl`: the molecule was called inactive in test [5], in test [6], in test [1] and in test [7].
